Laboratory results as given in PubChem BioAssay (EPA / NIEHS).
“And” between values parts separate entries of the source, which are not always exact repeats. Equal values may be shown once. More than one record can exist for a structure, and the calls need not agree. The source made the active and inactive calls. The calls were made as follows: active = hit-call score of the fitted dose curve at least 0.9, where 1 is the maximum; inactive = score below 0.9.

Assays:
[1] = ATG_GLI_CIS: Attagene CIS-FACTORIAL HepG2 Assay for human Zinc Finger Protein GLI1 (AID 2282945); conditions: HepG2, Attagene cis-factorial reporter mRNA, GLI element; actives raise or lower the signal
Outline: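 Transiently transfected HepG2 cells report endogenous transcription factor activity via cis-element-driven reporter units. After 24 h compound exposure, reporter mRNA was measured by RT-PCR with capillary electrophoresis; bidirectional fitting against DMSO baseline.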

[2] = ATG_GRE_CIS: Attagene CIS-FACTORIAL HepG2 Assay for human Glucocorticoid Response Elements (GRE) (AID 2282947); conditions: HepG2 GRE cis-reporter, Attagene multiplex mRNA; actives raise or lower the signal
Outline: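 Read-out: fluorescent reporter-transcript fragments separated by capillary electrophoresis after RT-PCR. Transiently transfected HepG2 cells carrying cis-element-driven reporter units were dosed for 24 h; gain or loss of signal fitted against DMSO control.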

[3] = ATG_ISRE_CIS: Attagene CIS-FACTORIAL HepG2 Assay for human Interferon Regulatory Factor 1 (IRF1) binding to an Interferon-Stimulated Response Element (ISRE) (AID 2282948); conditions: HepG2 ISRE cis-reporter (Attagene), mRNA transcription readout; actives raise or lower the signal
Outline: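 Uses HepG2 liver cells transfected with cis-regulated reporters and measures mRNA 24 h post-dosing through RT-PCR, primer-extension labelling and capillary electrophoresis, with DMSO as negative control.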

[4] = ATG_M_32_CIS: Attagene CIS-FACTORIAL HepG2 Assay for M32 Transcription Factor (Internal Marker) (AID 2282949); conditions: HepG2 Attagene cis-factorial M32 reporter, mRNA; actives raise or lower the signal;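 also: background control marker of the multiplexed CIS panel rather than a real target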
Outline: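 Transient MRTU transfection of HepG2; 24 h compound treatment; TriZol RNA, oligo(dT) RT, reporter PCR, 6-FAM primer extension, HpaI cut, CE. Gain/loss of signal vs DMSO.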

[5] = ATG_M_06_CIS: Attagene CIS-FACTORIAL HepG2 Assay for M06 Transcription Factor (Internal Marker) (AID 2282950); conditions: HepG2 Attagene CIS-FACTORIAL M06 internal marker reporter; actives raise or lower the signal
Outline: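 Steps: transfect HepG2 with multiplexed cis-element reporter constructs; dose chemical 24 h; extract RNA with DNase treatment; reverse-transcribe, PCR-amplify, 6-FAM label, HpaI digest; separate fragments by capillary electrophoresis. Activity fitted both directions versus DMSO.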

[6] = target: Hypoxia-inducible factor 1-alpha (Homo sapiens) (UniProt Q16665); test: ATG_HIF1a_CIS: Attagene CIS-FACTORIAL HepG2 Assay for human Hypoxia Inducible Factor 1 (HIF1A) (AID 2282951); conditions: HepG2 Attagene cis-factorial HIF1a reporter transcription; actives raise or lower the signal
Hypoxia-inducible factor 1-alpha (Homo sapiens), sequence (Q16665 whole entry, looked up, the tested form may be a part): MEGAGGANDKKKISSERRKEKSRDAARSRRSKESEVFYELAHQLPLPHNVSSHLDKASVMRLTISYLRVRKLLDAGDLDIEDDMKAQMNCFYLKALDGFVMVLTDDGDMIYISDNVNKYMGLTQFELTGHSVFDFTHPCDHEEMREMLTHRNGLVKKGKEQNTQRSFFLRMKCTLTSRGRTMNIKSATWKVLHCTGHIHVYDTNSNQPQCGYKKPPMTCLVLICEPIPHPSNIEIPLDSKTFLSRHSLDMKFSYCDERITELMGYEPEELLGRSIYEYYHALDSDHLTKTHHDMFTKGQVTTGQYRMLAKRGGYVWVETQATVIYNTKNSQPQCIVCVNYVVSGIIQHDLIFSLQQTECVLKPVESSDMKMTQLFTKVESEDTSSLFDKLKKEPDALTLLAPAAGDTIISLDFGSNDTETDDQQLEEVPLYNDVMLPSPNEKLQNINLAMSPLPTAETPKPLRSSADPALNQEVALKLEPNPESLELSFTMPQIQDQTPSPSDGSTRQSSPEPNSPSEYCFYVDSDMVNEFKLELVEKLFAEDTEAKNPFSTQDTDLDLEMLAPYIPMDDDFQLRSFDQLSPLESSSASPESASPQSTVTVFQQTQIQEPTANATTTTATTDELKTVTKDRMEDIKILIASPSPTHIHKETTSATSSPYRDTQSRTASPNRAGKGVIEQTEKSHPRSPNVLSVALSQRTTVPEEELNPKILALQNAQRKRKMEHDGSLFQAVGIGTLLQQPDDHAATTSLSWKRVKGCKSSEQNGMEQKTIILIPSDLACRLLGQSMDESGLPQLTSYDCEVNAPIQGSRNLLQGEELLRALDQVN
Outline: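 Transient MRTU transfection of human HepG2 liver cells, 24 h compound treatment, then total RNA isolation, oligo(dT) reverse transcription, PCR amplification, fluorescent labelling and capillary electrophoresis of reporter fragments. Gain or loss relative to DMSO.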

[7] = target: Heat shock factor protein 1 (Homo sapiens) (UniProt Q00613); test: ATG_HSE_CIS: Attagene CIS-FACTORIAL HepG2 Assay for human Heat Shock Transcription Factor 1 (HSE) (AID 2282953); conditions: HepG2 HSE cis-reporter, Attagene RNA transcription; actives raise or lower the signal
Heat shock factor protein 1 (Homo sapiens), sequence (Q00613 whole entry, looked up, the tested form may be a part): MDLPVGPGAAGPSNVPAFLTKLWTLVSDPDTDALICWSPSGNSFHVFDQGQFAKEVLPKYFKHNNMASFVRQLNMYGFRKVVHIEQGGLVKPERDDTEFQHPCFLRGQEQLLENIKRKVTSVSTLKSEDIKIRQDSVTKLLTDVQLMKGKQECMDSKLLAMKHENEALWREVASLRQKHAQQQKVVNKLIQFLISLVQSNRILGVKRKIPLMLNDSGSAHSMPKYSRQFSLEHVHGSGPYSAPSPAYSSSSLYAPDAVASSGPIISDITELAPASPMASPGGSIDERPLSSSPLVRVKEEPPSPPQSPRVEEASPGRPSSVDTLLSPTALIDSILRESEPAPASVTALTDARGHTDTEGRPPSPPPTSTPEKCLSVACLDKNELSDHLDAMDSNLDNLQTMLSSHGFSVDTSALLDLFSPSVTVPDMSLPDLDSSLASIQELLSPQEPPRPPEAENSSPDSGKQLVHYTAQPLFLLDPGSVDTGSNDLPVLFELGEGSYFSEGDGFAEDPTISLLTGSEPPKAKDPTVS
Outline: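 Cells were transfected with cis-element-driven reporter constructs, dosed for 24 h, then total RNA was reverse-transcribed and reporter cDNA amplified, FAM-labelled and digested with HpaI. Fragments were resolved by capillary electrophoresis; gain or loss was fitted against DMSO.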

[8] = ATG_MRE_CIS: Attagene CIS-FACTORIAL HepG2 Assay for human Metal Responsive Element (MRE) (AID 2282954); conditions: HepG2 MRE cis-reporter transcription, Attagene multiplex; actives raise or lower the signal
Outline: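 RT-PCR/capillary electrophoresis readout of reporter mRNA, 24 h post-dosing, in HepG2 cells transfected with multiplexed cis-regulated reporter constructs. Gain or loss of signal fitted bidirectionally against DMSO baseline.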

[9] = ATG_PBREM_CIS: Attagene CIS-FACTORIAL HepG2 Assay for human Phenobarbital-responsive Enhancer Module (PBREM) (AID 2282955); conditions: HepG2 PBREM cis-reporter, Attagene multiplexed transcription; actives raise or lower the signal
Outline: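 Endogenous transcription factors in human liver HepG2 cells drive a PBREM cis-element reporter, whose transcript level after 24 h treatment is quantified by RT-PCR with capillary electrophoresis; activity fitted in both directions against DMSO.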

[10] = target: Paired box protein Pax-6 (Homo sapiens) (UniProt P26367); test: ATG_Pax6_CIS: Attagene CIS-FACTORIAL HepG2 Assay for human Paired Box 6 (PAX6) (AID 2282956); conditions: HepG2 CIS-FACTORIAL PAX6 reporter transcription, RNA readout; actives raise or lower the signal
Paired box protein Pax-6 (Homo sapiens), sequence (P26367 whole entry, looked up): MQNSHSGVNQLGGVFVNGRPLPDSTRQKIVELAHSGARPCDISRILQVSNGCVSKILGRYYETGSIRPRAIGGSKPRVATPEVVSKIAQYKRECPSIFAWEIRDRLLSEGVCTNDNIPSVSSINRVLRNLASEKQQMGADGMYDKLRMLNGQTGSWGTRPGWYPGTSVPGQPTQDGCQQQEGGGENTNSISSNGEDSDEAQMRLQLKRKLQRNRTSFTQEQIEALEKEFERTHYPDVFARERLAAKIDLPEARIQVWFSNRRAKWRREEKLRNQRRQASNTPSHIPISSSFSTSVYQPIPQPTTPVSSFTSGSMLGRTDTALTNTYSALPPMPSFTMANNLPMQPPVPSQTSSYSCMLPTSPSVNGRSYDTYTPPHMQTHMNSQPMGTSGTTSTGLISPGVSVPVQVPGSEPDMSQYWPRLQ
Outline: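 DMSO-referenced bidirectional fits of reporter mRNA fluorescence; HepG2 with transient cis-promoter MRTUs, 24 h post-dose, RT-PCR plus capillary electrophoresis detection.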

[11] = ATG_PXRE_CIS: Attagene CIS-FACTORIAL HepG2 Assay for human Pregnane X Receptor Element (PXRE) (AID 2282957); conditions: HepG2 Attagene CIS-FACTORIAL PXRE reporter, mRNA; actives raise or lower the signal
Outline: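 Fluorescent capillary electrophoresis of amplified reporter cDNA gave the signal, collected 24 h after dosing HepG2 cells that held transfected cis-element reporter constructs.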

[12] = ATG_PPRE_CIS: Attagene CIS-FACTORIAL HepG2 Assay for human Peroxisome Proliferator-activated Response Element (PPRE) (AID 2282958); conditions: HepG2 PPRE cis-element reporter, Attagene transcription factor profiling; actives raise or lower the signal
Outline: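 HepG2, transient MRTU transfection (cis promoter elements, endogenous TFs). 24 h dosing. RNA → oligo(dT) RT → PCR → 6-FAM primer extension → HpaI digest → CE. Bidirectional fit vs DMSO.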

[13] = ATG_RORE_CIS: Attagene CIS-FACTORIAL HepG2 Assay for human RAR-related Orphan Receptor Element (RORE) (AID 2282959); conditions: HepG2 Attagene cis-factorial RORE reporter, mRNA; actives raise or lower the signal
Outline: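 Transient MRTU transfection of human HepG2 liver cells (FuGene 6); 24 h compound exposure; TriZol RNA, oligo(dT) RT, PCR, FAM labeling, HpaI cut, CE fragment analysis. DMSO = negative control/baseline.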

[14] = ATG_Sox_CIS: Attagene CIS-FACTORIAL HepG2 Assay for human SRY-box transcription factor (SOX) (AID 2282960); conditions: HepG2 Attagene cis-factorial SOX reporter, mRNA; actives raise or lower the signal
Outline: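 Endogenous factor activity in human liver HepG2 cells carrying transfected cis-regulated reporter units. RNA taken 24 h post-dose, reverse-transcribed, PCR-amplified and sized by capillary electrophoresis. Gain or loss of signal fitted relative to DMSO.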

[15] = target: Transcription factor Sp1 (Homo sapiens) (UniProt P08047); test: ATG_Sp1_CIS: Attagene CIS-FACTORIAL HepG2 Assay for human Specificity Protein 1 (Sp1) (AID 2282961); conditions: HepG2 Sp1 cis-reporter transcription, actives raise or lower the signal
Transcription factor Sp1 (Homo sapiens), sequence (P08047 whole entry, looked up): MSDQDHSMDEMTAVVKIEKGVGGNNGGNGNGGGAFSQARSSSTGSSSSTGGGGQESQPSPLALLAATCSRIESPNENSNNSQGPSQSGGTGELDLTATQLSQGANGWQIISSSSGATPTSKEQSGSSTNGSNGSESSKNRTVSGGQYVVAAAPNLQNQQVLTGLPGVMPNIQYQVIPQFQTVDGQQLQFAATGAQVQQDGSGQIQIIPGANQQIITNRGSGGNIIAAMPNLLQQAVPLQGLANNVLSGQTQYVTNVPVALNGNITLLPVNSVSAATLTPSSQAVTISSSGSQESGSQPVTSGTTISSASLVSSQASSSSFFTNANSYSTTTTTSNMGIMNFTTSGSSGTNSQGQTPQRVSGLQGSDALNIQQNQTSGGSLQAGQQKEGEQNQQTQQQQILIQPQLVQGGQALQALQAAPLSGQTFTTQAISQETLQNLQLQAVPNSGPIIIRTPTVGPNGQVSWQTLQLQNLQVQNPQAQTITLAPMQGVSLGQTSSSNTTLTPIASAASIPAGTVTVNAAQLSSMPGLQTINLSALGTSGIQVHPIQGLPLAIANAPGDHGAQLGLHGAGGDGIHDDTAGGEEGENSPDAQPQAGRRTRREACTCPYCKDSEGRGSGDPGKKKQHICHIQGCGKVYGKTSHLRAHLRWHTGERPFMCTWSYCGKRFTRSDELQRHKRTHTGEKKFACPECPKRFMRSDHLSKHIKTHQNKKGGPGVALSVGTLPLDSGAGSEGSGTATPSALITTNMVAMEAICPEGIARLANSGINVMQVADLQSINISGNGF
Outline: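 Transient MRTU-transfected HepG2, 24 h compound exposure. Total RNA → oligo(dT) RT → PCR of reporter → 6-FAM primer extension → HpaI digest → CE. Endpoint fitted both directions vs DMSO.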

[16] = ATG_SREBP_CIS: Attagene CIS-FACTORIAL HepG2 Assay for human Sterol Regulatory Element Binding (SREBP) (AID 2282962); conditions: HepG2 Attagene cis-factorial SREBP reporter, mRNA; actives raise or lower the signal
Outline: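 In this cis-format assay, HepG2 liver cells express reporters controlled by promoter elements responsive to native transcription factors. Exposure lasts 24 h; reporter mRNA fluorescence from capillary electrophoresis gives the signal, fitted bidirectionally against DMSO.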

[17] = target: Signal transducer and activator of transcription 3 (Homo sapiens) (UniProt P40763); test: ATG_STAT3_CIS: Attagene CIS-FACTORIAL HepG2 Assay for human Signal Transducer and Activator of Transcription 3 (STAT3) (AID 2282963); conditions: HepG2, Attagene cis-factorial STAT3 reporter transcription; actives raise or lower the signal
Signal transducer and activator of transcription 3 (Homo sapiens), sequence (P40763 whole entry, looked up, the tested form may be a part): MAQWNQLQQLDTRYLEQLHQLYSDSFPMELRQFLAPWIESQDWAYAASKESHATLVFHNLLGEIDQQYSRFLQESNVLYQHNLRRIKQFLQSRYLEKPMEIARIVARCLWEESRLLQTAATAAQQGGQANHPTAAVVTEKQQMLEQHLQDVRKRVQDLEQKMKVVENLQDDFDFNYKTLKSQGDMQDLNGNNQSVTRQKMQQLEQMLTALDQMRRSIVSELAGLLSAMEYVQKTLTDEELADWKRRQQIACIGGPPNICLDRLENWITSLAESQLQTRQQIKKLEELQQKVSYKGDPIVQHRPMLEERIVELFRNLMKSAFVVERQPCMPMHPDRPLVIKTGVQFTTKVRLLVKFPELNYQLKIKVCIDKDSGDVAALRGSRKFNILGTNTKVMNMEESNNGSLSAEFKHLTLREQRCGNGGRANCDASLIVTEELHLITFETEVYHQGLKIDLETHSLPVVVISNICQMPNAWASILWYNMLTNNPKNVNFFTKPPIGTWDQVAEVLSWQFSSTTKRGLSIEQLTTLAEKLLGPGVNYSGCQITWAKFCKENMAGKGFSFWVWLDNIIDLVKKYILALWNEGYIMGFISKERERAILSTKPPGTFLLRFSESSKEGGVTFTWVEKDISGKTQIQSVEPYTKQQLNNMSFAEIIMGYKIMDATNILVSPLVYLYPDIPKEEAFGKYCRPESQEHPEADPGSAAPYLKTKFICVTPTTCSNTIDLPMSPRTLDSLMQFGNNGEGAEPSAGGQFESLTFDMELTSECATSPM
Outline: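 Readout: fluorescent reporter mRNA fragments resolved by capillary electrophoresis. Setup: HepG2 transfected with MRTUs reporting endogenous transcription-factor activity, dosed 24 h. Gain or loss of signal fitted bidirectionally against DMSO control.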

[18] = ATG_TA_CIS: Attagene CIS-FACTORIAL HepG2 Assay for human TA Basal Promoter (AID 2282964); conditions: HepG2 Attagene CIS-factorial TA basal promoter reporter; actives raise or lower the signal
Outline: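 Steps: transfect HepG2 with MRTUs; dose 24 h; isolate RNA, DNase-treat, reverse-transcribe; PCR and FAM-label reporter cDNA; digest with HpaI 2h at 37 C; run capillary electrophoresis. Activity fitted both directions against DMSO.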

[19] = target: Hepatocyte nuclear factor 6 (Homo sapiens) (UniProt Q9UBC0); test: ATG_HNF6_CIS: Attagene CIS-FACTORIAL HepG2 Assay for human Hepatocyte Nuclear Factor 6 (HNF6) (AID 2282952); conditions: HepG2 Attagene cis-factorial HNF6 reporter transcription; actives raise or lower the signal
Hepatocyte nuclear factor 6 (Homo sapiens), sequence (Q9UBC0 whole entry, looked up): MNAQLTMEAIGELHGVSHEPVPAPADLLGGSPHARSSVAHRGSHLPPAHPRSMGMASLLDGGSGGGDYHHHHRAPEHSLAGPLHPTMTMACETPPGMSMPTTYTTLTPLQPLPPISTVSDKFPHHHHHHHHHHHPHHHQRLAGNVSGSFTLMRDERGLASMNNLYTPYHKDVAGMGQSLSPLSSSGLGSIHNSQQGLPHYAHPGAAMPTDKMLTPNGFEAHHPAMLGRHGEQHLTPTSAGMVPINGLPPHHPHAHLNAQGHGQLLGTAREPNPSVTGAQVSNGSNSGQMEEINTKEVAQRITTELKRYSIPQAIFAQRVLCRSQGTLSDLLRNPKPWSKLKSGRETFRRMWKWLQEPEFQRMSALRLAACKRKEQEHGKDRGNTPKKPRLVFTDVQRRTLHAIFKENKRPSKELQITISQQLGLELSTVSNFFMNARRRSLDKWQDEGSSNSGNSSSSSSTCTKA
Outline: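 Activity values derive from bidirectional fitting against DMSO of reporter mRNA levels, measured by capillary electrophoresis of labelled RT-PCR products from HepG2 cells exposed 24 h.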

Measured: AC50

CC(=O)N(C)C
inactive: [1] | [2] | [3] | [4] | [5] | [6] | [7] | [8] | [9] | [10] | [11] | [12] | [13] | [14] | [15] | [16] | [17] | [18]

CC(=O)c1cccnc1
inactive: [1] | [2] | [3] | [4] | [5] | [6] | [19] | [8] | [9] | [10] | [11] | [12] | [13] | [14] | [15] | [16] | [17] | [18]

C[C@]12CC[C@@H]3c4ccc(O)cc4CC[C@H]3[C@@H]1CC[C@@H]2O
active: [8] 31.8 µM and 21 µM and 25.8 µM | [11] 5.88 µM [middle of 4 runs] | [16] 26.5 µM and 25.8 µM
inactive: [1] | [2] | [3] | [4] | [5] | [19] | [7] | [8] | [9] | [10] | [11] | [13] | [14] | [15] | [16] | [17] | [18]

CC(C)(CO)CO
inactive: [1] | [2] | [3] | [4] | [5] | [6] | [19] | [7] | [8] | [10] | [11] | [13] | [14] | [15] | [16] | [18]

O=C(O)c1cc2ccccc2cc1O
inactive: [1] | [2] | [3] | [4] | [5] | [6] | [19] | [8] | [9] | [10] | [13] | [14] | [15] | [16] | [17] | [18]
active: [11] 54.4 µM | [12] 52 µM

CC(C)(O)C(=O)c1ccc(OCCO)cc1
inactive: [1] | [2] | [3] | [4] | [5] | [6] | [19] | [7] | [8] | [10] | [11] | [13] | [14] | [15] | [17] | [18]

CC/C(=C(\c1ccccc1)c1ccc(OCCN(C)C)cc1)c1ccccc1
inactive: [1] | [2] | [3] | [4] | [5] | [6] | [19] | [7] | [8] | [10] | [12] | [13] | [14] | [15] | [18]

CCCc1ccc(O)cc1
inactive: [1] | [2] | [3] | [4] | [5] | [19] | [7] | [8] | [9] | [10] | [11] | [12] | [13] | [14] | [15] | [16] | [17] | [18]
